This is an account of results in PubChem BioAssay (NCATS).

Each structure is given as a SMILES string. Results filed as inconclusive are left out. The source made the active and inactive calls. Unless noted, calls follow the shape of the full dose curve.

In experiment [1] the target is Peroxisome proliferator-activated receptor delta (Homo sapiens) (UniProt Q03181). In words: qHTS assay for small molecule agonists of peroxisome proliferator-activated receptor delta signaling (AID 588534).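 Also: 0% = DMSO basal wells and 100% = positive control agonist at 10 µM.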 Put shortly: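 Agonist-mode beta-lactamase reporter readout (CCF4 dye, 2 h at RT) after 18 h at 37 °C exposure to a titration; Hill-equation fitting gave EC50 and maximal response.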

Experiment [2] is described as follows: qHTS assay for small molecule antagonists of peroxisome proliferator-activated receptor delta signaling (AID 588535; active = well fitted inhibition curve with a large enough effect in the signal ratio, with a control signal flat, not every such curve was filed as active; the % refers to the signal ratio;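 as to max response: cells co-treated with a PPAR-delta agonist as stimulator during compound exposure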). The note with it: HEK293T PPARd-UAS-bla, beta-lactamase FRET ratio, 18 h; 460 nm channel. Put shortly:
(§1)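 Inhibition of PPAR-delta response element-driven beta-lactamase expression is measured in HEK293T cells exposed to a compound titration series for 18 hrs at 37 C. Half-maximal inhibition comes from Hill equation fitting.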
A general note: Quantitative high-throughput screening tests each substance at several concentrations.

The target in experiment [3] is Peroxisome proliferator-activated receptor delta (Homo sapiens) (UniProt Q03181). The description is as above. Put shortly:
as §1

Experiment [4] addresses Peroxisome proliferator-activated receptor gamma (Homo sapiens) (UniProt P37231). Nature of the experiment: qHTS assay for small molecule agonists of peroxisome proliferator-activated receptor gamma signaling (AID 588536; active = well fitted curve in the direction sought with a large enough effect in the signal ratio, with a control signal flat, not every such curve was filed as active; the % refers to the signal ratio). In short, it runs like this: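 Using GeneBLAzer HEK293 cells, response was quantified by CCF4 fluorescence and normalized between basal DMSO (0%) and rosiglitazone 2 uM (100%); curves yielded half-maximal stimulation concentration and efficacy.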

Experiment [5] has the same target. Nature of the experiment: qHTS assay for small molecule antagonists of peroxisome proliferator-activated receptor gamma signaling (AID 588537; active = well fitted inhibition curve with a large enough effect in the signal ratio, with a control signal flat, not every such curve was filed as active; the % refers to the signal ratio;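 also: reporter cells co-stimulated with 50 nM rosiglitazone agonist during compound treatment; % of control where 0% means no effect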). Put shortly: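 Compounds are tested as concentration series for inhibition of rosiglitazone-driven (50 nM) reporter expression in GeneBLAzer PPAR-gamma-UAS-bla HEK293 cells. After 16 h at 37 C, CCF4 substrate is added for 2 h at room temperature and blue/green fluorescence is measured.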

Experiment [6] is described as follows: qHTS assay for small molecule agonists of retinoid X receptor alpha signaling (AID 588544). Conditions: HEK293T RXRa-UAS-bla, beta-lactamase reporter, 18 h; 530 nm emission.
Experiment [7] has as its target Retinoic acid receptor RXR-alpha (Homo sapiens) (UniProt P19793). Described as above.
Experiment [8] has as its target Thyroid hormone receptor beta (Homo sapiens) (UniProt P10828). In words: qHTS assay for small molecule agonists of thyroid hormone receptor beta signaling (AID 588545).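 Also: 0% = DMSO only and 100% = 10 nM T3.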 Put shortly: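 TR-UAS-bla-GripTite HEK 293 cells in medium with 2% charcoal/dextran FBS, 0.1 mM NEAA and 1 mM sodium pyruvate were treated with titrated compounds for 18 hrs at 37 C. Beta-lactamase reporter was read with CCF4 dye (ex 405, em 460/530 nm); EC50 from Hill fits.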

For experiment [9] the target is unchanged. In words: qHTS assay for small molecule antagonists of thyroid hormone receptor beta signaling (AID 588547; active = well fitted inhibition curve with a large enough effect in the signal ratio, with a control signal flat, not every such curve was filed as active; the % refers to the signal ratio;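 also: cells stimulated with 0.4 nM T3 agonist during compound exposure; series mostly up to about 77 µM; % is scaled to controls: 0 for no effect and ±100 for the full control effect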). Conditions: TR-UAS-bla HEK293, beta-lactamase ratio, antagonist mode, 18 h. In short, it runs like this: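 TR-UAS-bla GripTite HEK293 cells in 2% charcoal/dextran FBS medium were preincubated 4 h at 37 C, given compound (0.59 nM to 92 uM) plus 0.4 nM T3 (final) for 18 h, then CCF4 for 2 h at RT; Hill fit gave IC50.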

A short description of experiment [10]: qHTS assay for small molecule agonists of the antioxidant response element (ARE) signaling pathway (AID 651741; active = well fitted activation curve with a large enough effect in the signal ratio; the % refers to the signal ratio; also: potency is read from the fitted curve at half-maximal effect). In short, it runs like this:
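Reporter: beta-lactamase under ARE, stably in HepG2. Exposure: 16 h, 37 C, compounds delivered in DMSO by pin tool after 5 h cell preincubation. Readout: FRET substrate fluorescence after 2 h at RT.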

Experiment [11] in a line: qHTS assay for small molecule activators of the p53 signaling pathway (AID 651743; active = well fitted activation curve with a large enough effect in the signal ratio, not every such curve was filed as active; the % refers to the signal ratio; also: series mostly up to about 92 µM; % of control where 0% means no effect). Conditions: HCT-116 p53RE-bla, beta-lactamase FRET ratio, 16 h; activation: stronger effect = higher value. Put shortly: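 Agonist-mode quantitative HTS in HCT-116 cells carrying a p53-response-element beta-lactamase reporter; 16 h compound treatment at 37 C, then FRET substrate loading for 2 h at room temperature and fluorescence read.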

A short description of experiment [12]: qHTS assay for environmental chemicals that activate the Aryl hydrocarbon Receptor (AhR) signaling pathway (AID 651777; active = well fitted curve in the direction sought with a large enough effect; an effect the other way counts as inactive or inconclusive; also: % of control where 0% means no effect; nearly all actives have a fitted effect of over 15% in size). The note with it: 1A2-DRE human hepatoma cells, luciferase, 24 h; activation: stronger effect = higher value. Put shortly:
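AhR activation is scored as a rise in luciferase from a stable DRE–CYP1A2 promoter construct in human hepatoma cells. Treatment lasts 24 hr at 37 C; detection uses One-Glo after 30 min at room temperature.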

Experiment [13] addresses Peroxisome proliferator-activated receptor alpha (Homo sapiens) (UniProt Q07869). In words: qHTS assay for small molecule agonists of the peroxisome proliferator-activated receptor alpha (PPARalpha) signaling pathway (AID 651778; active = well fitted curve in the direction sought with a large enough effect; an effect the other way counts as inactive or inconclusive; also: % of control where 0% means no effect). The note with it: PathHunter PPARalpha complementation, chemiluminescence, 6 h; max response: stronger effect = higher value. Put shortly:
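Cells plated at 2,000/well and held overnight at 37 C, 5% CO2, then compound added by pin tool for 6 hr; after PathHunter detection reagent and 60 min at room temperature, chemiluminescence from enzyme complementation was read.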

Experiment [14] is described as follows: qHTS assay for small molecule agonists of the antioxidant response element (ARE) signaling pathway measured by Nrf2-dependant transcriptional activity (AID 720636; active = well fitted curve in the direction sought with a large enough effect in the repeat runs; an effect the other way counts as inactive or inconclusive;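 also: HepG2 cells with an ARE-driven luciferase reporter; % of control where 0% means no effect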). Put shortly:
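First, ARE-luc HepG2 cells attached for 6 hr at 37 C in 1% dialyzed FBS medium. Next, compound or DMSO was added and incubated 16 hr. Finally, ONE-Glo reagent was added and luminescence measured after 30 min.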

Experiment [15] is described as follows: qHTS assay for small molecule agonists of the antioxidant response element (ARE) signaling pathway measured by Nrf2-dependant transcriptional activity - cell viability counter screen (AID 720653; active = well fitted curve in the direction sought with a large enough effect in the repeat runs; an effect the other way counts as inactive or inconclusive; also: % is scaled to controls: 0 for no effect and ±100 for the full control effect). Conditions: ARE-bla HepG2 viability, CellTiter-Glo ATP luminescence, 16 h; max response: stronger effect = lower value. In short, it runs like this: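 ARE-bla HepG2 cells (2,000/well) rested 5 hrs at 37C/5% CO2, then exposed to compounds in DMSO for 16 hrs. Viability was read in the same wells as intracellular ATP by luminescence, 30 min at room temperature after reagent addition.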

Experiment [16] can be described thus: qHTS assay for cell viability of HEK293 cells (AID 743288; active = well fitted curve in the direction sought with a large enough effect; an effect the other way counts as inactive or inconclusive; also: % is scaled to controls: 0 for no effect and ±100 for the full control effect; nearly all actives have a fitted effect of over 50% in size). Conditions: ATP luminescence (CellTiter-Glo), 18 h; max response: stronger effect = lower value. Put shortly:
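After 18 h compound exposure at 37 C, parental HEK293 cells (2,000/well) are lysed with CellTiter-Glo and luminescence is read following 30 min at room temperature.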

Experiment [17] is described as follows: qHTS assay for cell viability of the p53RE-bla HCT-116 cell line (AID 743292; active = well fitted curve in the direction sought with a large enough effect; an effect the other way counts as inactive or inconclusive; also: % is scaled to controls: 0 for no effect and ±100 for the full control effect; nearly all actives have a fitted effect of over 55% in size). Put shortly:
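Quantitative high-throughput format: compounds in DMSO were pinned onto p53RE-bla HCT-116 cells (4,000/well) and incubated 16 h at 37 C. Total intracellular ATP, read by CellTiter-Glo luminescence, reflects viable cell number.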

The target of experiment [18] is Voltage-gated inwardly rectifying potassium channel KCNH2 (Homo sapiens) (UniProt Q12809). In words: qHTS Assay for Small Molecule Inhibitors of the Human hERG Channel Activity (AID 588834; active = well fitted curve in the direction sought with a large enough effect; an effect the other way counts as inactive or inconclusive;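 also: top concentration of the series differs between compounds; % is scaled to controls: 0 for no effect and ±100 for the full control effect; lower thallium flux fluorescence means stronger hERG block; nearly all actives have a fitted effect of over 50% in size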). Put shortly:
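In hERG-transduced U2OS cells, dye-loaded for 1 hr at room temperature in dark, test compounds incubated 10 min at 37 °C before thallium stimulation. AC50 values derived by Hill modelling of concentration-response.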

In experiment [19] the target is Vitamin D3 receptor (Homo sapiens) (UniProt P11473). Nature of the experiment: qHTS assay for small molecule antagonists of vitamin D receptor signaling (AID 588541).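 Also: receptor activated by calcitriol during compound treatment; series mostly up to about 77 µM; % is scaled to controls: 0 for no effect and ±100 for the full control effect.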 In short, it runs like this: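 VDR-UAS-bla HEK293T cells (2000/well, 2% charcoal-stripped FBS) were treated with titrated compounds plus 1-alpha,25-dihydroxyvitamin D3 (50 nM or 3 nM final) for 16 h at 37 C. CCF4 beta-lactamase fluorescence was read; Hill fits gave IC50.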

Experiment [20] has the same target. In words: qHTS assay for small molecule agonists of vitamin D receptor signaling (AID 588543). In short, it runs like this: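 GeneBLAzer VDR-UAS-bla HEK293T cells in 2% charcoal-stripped FBS medium were dosed with compound titrations for 16 h at 37 °C; CCF4 β-lactamase readout (405 nm ex, 460/530 nm em). EC50 and efficacy from Hill fits, normalized to 50 nM calcitriol (100%) and DMSO (0%).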

Experiment [21] can be described thus: qHTS assay for small molecule antagonists of retinoid X receptor alpha signaling (AID 588546).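 Also: cells stimulated with 9-cis-retinoic acid as agonist; % is scaled to controls: 0 for no effect and ±100 for the full control effect.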 Conditions: HEK293T RXRa-UAS-bla, beta-lactamase ratio, antagonist mode; measured here: W530 green channel, cytotoxicity proxy. Put shortly: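 Beta-lactamase reporter inhibition, read as CCF4 fluorescence ratio (ex 405, em 460/530 nm) after 2 h at RT. HEK293T UAS-bla cells, 2500/well, were stimulated with 9-cis-RA at 500 or 100 nM final alongside test compound for 18 h at 37 C.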

In experiment [22] the target is Nuclear receptor subfamily 1 group I member 2 (Rattus norvegicus) (UniProt Q9R1A7). Nature of the experiment: qHTS assay for small molecule activators of the rat pregnane X receptor (rPXR) signaling pathway (AID 651751; call rule not given here; also: 0% is about no effect). The note with it: rPXR reporter cells, luciferase (One-Glo), 24 h.
Experiment [23] is described as follows: qHTS assay for small molecule activators of the human pregnane X receptor (PXR) signaling pathway (AID 720659; call rule not given here; also: 0% is about no effect).

Chain of Peroxisome proliferator-activated receptor delta (Homo sapiens) (Q03181 whole entry, looked up): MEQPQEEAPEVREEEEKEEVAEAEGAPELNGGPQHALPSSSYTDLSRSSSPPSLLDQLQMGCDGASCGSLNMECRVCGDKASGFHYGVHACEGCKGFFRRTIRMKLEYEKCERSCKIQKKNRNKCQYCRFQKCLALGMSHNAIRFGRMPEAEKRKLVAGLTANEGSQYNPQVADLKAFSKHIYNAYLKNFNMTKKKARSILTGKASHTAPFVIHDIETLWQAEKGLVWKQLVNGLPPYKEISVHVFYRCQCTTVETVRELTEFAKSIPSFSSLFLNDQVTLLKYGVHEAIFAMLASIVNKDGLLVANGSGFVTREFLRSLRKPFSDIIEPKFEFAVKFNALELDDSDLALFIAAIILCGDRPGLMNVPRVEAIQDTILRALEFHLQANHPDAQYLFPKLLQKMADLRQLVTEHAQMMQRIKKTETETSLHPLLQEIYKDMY
Chain of Peroxisome proliferator-activated receptor gamma (Homo sapiens) (P37231 whole entry, looked up): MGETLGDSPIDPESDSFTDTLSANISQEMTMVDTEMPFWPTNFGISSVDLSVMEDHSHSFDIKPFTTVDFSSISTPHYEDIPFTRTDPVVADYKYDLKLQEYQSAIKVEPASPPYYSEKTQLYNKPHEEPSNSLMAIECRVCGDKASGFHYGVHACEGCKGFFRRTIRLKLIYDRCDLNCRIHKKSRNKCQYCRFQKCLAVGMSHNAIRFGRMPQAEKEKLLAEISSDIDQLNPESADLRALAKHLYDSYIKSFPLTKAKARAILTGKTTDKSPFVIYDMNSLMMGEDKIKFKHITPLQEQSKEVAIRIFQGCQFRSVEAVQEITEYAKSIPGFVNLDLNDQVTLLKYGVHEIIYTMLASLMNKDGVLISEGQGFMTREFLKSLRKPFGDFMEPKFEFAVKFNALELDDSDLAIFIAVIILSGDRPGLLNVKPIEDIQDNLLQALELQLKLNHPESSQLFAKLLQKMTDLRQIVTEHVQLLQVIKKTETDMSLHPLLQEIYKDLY
Chain of Thyroid hormone receptor beta (Homo sapiens) (P10828 whole entry, looked up): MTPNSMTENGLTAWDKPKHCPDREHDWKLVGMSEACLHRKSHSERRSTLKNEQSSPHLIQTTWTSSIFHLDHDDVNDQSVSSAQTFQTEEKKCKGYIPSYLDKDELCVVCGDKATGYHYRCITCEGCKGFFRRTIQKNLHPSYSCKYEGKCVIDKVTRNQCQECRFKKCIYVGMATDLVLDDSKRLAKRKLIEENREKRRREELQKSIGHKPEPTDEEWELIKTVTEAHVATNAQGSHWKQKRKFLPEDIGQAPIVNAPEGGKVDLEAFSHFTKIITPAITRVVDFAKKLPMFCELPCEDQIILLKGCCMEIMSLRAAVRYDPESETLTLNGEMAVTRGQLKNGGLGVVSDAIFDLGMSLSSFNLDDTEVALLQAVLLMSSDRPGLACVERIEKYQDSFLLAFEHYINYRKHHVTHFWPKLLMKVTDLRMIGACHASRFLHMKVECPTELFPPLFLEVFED
Chain of Vitamin D3 receptor (Homo sapiens) (P11473 whole entry, looked up): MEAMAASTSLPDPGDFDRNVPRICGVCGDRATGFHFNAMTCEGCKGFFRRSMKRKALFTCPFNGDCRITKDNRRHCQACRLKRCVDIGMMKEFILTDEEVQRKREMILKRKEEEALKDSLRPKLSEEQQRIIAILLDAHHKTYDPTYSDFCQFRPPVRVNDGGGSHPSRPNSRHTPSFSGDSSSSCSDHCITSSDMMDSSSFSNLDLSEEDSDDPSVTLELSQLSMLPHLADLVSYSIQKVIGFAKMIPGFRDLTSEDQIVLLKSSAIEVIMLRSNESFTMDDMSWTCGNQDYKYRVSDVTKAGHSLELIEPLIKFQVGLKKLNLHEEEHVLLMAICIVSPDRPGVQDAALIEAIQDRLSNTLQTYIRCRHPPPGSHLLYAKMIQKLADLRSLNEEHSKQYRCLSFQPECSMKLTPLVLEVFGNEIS
Chain of Peroxisome proliferator-activated receptor alpha (Homo sapiens) (Q07869 whole entry, looked up): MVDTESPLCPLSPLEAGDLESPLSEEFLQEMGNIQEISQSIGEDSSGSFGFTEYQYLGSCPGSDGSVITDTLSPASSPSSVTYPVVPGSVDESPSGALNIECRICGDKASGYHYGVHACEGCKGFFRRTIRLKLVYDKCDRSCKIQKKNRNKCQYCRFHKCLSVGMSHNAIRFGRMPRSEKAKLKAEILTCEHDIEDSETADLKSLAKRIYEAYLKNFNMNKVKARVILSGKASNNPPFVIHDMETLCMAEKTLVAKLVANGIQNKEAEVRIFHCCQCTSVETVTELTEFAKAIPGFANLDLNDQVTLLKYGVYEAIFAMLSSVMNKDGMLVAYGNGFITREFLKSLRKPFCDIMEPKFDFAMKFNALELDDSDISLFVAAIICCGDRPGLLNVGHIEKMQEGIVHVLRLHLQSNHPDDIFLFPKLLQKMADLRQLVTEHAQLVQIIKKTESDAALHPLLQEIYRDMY
Chain of Retinoic acid receptor RXR-alpha (Homo sapiens) (P19793 whole entry, looked up): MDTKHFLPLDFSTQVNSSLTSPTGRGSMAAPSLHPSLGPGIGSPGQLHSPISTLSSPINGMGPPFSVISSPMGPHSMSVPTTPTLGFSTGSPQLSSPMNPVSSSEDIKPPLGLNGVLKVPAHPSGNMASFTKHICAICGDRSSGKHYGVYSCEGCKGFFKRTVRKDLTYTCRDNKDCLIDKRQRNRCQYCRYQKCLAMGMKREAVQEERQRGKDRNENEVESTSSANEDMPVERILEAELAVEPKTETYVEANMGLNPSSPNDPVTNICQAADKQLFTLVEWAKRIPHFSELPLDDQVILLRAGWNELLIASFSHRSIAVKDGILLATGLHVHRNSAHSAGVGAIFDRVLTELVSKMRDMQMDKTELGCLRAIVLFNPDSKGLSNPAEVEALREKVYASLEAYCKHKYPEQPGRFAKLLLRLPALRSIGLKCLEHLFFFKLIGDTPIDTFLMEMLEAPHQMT
Chain of Nuclear receptor subfamily 1 group I member 2 (Rattus norvegicus) (Q9R1A7 whole entry, looked up): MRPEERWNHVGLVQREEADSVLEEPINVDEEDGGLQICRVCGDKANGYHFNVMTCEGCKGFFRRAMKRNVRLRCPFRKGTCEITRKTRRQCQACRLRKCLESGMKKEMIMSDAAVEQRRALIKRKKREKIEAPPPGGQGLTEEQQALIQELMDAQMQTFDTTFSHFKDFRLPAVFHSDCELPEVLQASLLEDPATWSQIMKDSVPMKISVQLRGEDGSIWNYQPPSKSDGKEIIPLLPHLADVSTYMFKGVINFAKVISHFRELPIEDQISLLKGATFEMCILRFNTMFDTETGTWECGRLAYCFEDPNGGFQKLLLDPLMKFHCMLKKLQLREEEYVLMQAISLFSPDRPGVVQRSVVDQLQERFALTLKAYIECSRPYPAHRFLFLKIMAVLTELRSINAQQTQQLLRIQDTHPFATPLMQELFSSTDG
Chain of Voltage-gated inwardly rectifying potassium channel KCNH2 (Homo sapiens) (Q12809 whole entry, looked up): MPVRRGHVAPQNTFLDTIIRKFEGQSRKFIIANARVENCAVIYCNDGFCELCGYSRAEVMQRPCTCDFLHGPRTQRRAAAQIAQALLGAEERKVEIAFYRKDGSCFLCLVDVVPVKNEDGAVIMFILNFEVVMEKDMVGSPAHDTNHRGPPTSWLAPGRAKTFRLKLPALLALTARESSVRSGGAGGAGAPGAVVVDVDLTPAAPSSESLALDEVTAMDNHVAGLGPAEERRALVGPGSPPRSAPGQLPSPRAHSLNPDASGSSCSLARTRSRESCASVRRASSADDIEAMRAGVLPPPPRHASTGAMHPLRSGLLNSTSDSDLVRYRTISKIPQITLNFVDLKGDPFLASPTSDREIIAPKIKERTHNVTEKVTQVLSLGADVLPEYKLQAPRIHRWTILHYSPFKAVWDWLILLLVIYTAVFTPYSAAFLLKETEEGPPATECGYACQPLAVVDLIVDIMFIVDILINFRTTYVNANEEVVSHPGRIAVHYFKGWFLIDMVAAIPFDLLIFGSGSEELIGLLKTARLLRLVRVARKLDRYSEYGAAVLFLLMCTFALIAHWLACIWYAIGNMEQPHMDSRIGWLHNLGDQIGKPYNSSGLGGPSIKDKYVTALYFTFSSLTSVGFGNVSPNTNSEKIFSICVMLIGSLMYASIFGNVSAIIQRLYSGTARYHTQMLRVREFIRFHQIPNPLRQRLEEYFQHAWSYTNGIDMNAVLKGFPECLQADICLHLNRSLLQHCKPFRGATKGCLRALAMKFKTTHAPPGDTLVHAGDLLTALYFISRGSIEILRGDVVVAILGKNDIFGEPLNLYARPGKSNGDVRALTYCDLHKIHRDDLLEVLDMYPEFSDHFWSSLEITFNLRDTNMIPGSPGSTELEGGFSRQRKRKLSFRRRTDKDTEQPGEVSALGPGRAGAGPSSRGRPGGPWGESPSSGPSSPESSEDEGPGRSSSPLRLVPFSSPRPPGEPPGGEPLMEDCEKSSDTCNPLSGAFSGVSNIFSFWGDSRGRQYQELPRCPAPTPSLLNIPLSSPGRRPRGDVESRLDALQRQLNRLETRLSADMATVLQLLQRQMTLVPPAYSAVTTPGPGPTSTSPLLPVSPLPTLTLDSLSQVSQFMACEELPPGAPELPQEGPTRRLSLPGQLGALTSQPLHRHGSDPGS

Regarding `CC(C)[C@H](C(=O)O[C@H](C#N)c1cccc(Oc2ccccc2)c1)c1ccc(Cl)cc1`, the result in [1] was inactive. For the same molecule, the max response was 2% in experiment [2]; -3.66% in experiment [6]; 0.0129% (inactive) in [13]; 6.41% (inactive) in experiment [15]; -17.9% (inactive) in experiment [16]. Moreover, the Potency result in experiment [3], in [4], in experiment [5], in [7], in experiment [8] and in experiment [14] was “inactive” each time. In [17], the Potency result is “inactive”. Also, in [9], the activity change % (negative = inhibition) was -0.522% (inactive). For the same molecule, in experiment [10], the Potency is 61.1 µM (active). For the same molecule, the activation was -0.0449% (inactive) in [11] and 0.849% (inactive) in [12].

With `O=C(O)/C=C/c1ccc(/C=C/C(=O)O)cc1`, the outcome in [1] was inactive.

Regarding `NCCN`, in experiment [1], the outcome was inactive. Besides, the Potency entry in experiment [18] was “inactive”.

As to `O=C(O)c1ccc(C(=O)O)cc1`, the result in experiment [1] was inactive.

As to `[CH3][Sn]([CH3])([Cl])[Cl]`, the molecule was called inactive in experiment [1], in [20] and in experiment [23]. Besides, the max response in experiment [2] is 1.89%; in experiment [6] it was -7.56%; in experiment [21], -2.31%; in experiment [13], -1.2% (inactive); in experiment [15], 3.28% (inactive); in experiment [16], -9.37% (inactive). Also, the max response in [22] was -0.47% (inactive). For the same molecule, the Potency result in experiment [3], in [4], in [5], in [19], in experiment [7] and in experiment [8] was “inactive” throughout. Also, the Potency result in experiment [14] and in [17] was “inactive” throughout. For the same molecule, in [9], the activity change % (negative = inhibition) was 0.969% (inactive). Also, the activation in experiment [12] is -0.285% (inactive).
